# Results: PubChem BioAssay
# Where “and” joins values, the source holds several entries; their conditions need not be identical. Equal values may be shown once. Results filed as inconclusive are left out. Calls of active or inactive are those of the source. Rule as the data show it, unless noted: active = inhibition above about 80%; inactive = the rest.
# Experiments:
# [1] = target: Mitogen-activated protein kinase 7 (Homo sapiens) (UniProt Q13164); assay: ERK5 transactivation activators in reporter cells, primary screen, cell-based, HTS (AID 1508626;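 active = luciferase signal above three times the same-plate solvent-only control wells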;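 also: luciferase driven by Gal4-ERK5 fusion binding five Gal4 sites before minimal TATA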); details: HeLa Gal4-ERK5 transactivation, 18 h, at 5 µM, stronger effect = higher value
# Sequence of Mitogen-activated protein kinase 7 (Homo sapiens) (Q13164 whole entry, looked up, the tested form may be a part): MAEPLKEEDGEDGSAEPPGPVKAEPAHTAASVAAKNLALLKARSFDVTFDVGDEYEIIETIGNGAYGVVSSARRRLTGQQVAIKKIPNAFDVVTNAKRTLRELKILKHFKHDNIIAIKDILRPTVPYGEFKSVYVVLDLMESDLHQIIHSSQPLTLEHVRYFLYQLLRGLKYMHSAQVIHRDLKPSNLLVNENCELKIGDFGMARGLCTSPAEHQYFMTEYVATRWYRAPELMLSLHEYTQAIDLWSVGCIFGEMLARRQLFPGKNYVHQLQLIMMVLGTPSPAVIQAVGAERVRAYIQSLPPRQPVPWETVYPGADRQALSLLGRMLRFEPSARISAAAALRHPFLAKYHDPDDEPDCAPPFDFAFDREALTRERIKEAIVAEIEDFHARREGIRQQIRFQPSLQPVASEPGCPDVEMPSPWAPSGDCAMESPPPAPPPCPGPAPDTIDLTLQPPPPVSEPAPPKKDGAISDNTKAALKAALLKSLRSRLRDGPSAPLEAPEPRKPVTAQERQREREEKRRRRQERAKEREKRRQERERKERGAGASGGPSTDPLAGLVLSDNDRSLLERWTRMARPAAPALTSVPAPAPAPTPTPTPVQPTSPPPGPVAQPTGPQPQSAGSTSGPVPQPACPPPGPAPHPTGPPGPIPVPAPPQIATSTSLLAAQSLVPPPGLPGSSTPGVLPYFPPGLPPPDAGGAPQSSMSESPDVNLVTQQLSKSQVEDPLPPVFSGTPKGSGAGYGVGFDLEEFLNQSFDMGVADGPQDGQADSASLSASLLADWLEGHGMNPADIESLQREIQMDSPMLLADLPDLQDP
# [2] = viability rescue of complex I mutant cybrids, primary screen, cell-based, galactose medium, ATP luminescence (AID 1645843;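 active = z-score of at least 1.8 in each of two replicates, scored against plate mean and spread of sample wells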;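 also: positive z means more ATP and so rescue of galactose-driven cybrid death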); details: complex I mutant cybrid cells, 72 h, stronger effect = higher value
# [3] = LFS_MB_1R medulloblastoma cell growth inhibition, synergistic combos for chromothripsis tumors, cisplatin or BGB combos (AID 1671452); details: LFS_MB_1R medulloblastoma cells, stronger effect = higher value;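 also: cells exposed for 96 hours before readout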
# [4] = CRL2098 osteosarcoma cell growth inhibition, synergistic combos for chromothripsis tumors, BGB or cisplatin IC20 combos (AID 1671454); details: CRL2098 osteosarcoma cells, drug combinations, stronger effect = higher value;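 also: cells exposed for 96 h before readout; 0% = vehicle DMSO and 100% = killing by high DMSO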
# [5] = HD-MB03 medulloblastoma cell growth inhibition, synergistic combos for chromothripsis tumors, BGB or cisplatin IC20 combos (AID 1671455; in the data active = inhibition above about 83%;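 also: 0% = vehicle DMSO and 100% = high DMSO as cytotoxic control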); details: HD-MB03 medulloblastoma cells, stronger effect = higher value
# [6] = UWB1.289 ovarian carcinoma cell growth inhibition, synergistic combos for chromothripsis tumors, BGB or cisplatin combos (AID 1671456); details: UWB1.289 ovarian carcinoma cells, stronger effect = higher value;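 also: cells exposed to compound for four days; 0% = vehicle DMSO and 100% = killing by high DMSO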
# [7] = LFS_MB_2R medulloblastoma cell growth inhibition, synergistic combos for chromothripsis tumors, cisplatin combos (AID 1671457); details: LFS_MB_2R medulloblastoma cells, stronger effect = higher value;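 also: cells exposed to compound for four days before readout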
# [8] = UWB1.289_BRCA1 ovarian cancer growth, cell-based, BGB or cisplatin combinations (AID 1671459); details: UWB1.289 BRCA1 ovarian carcinoma, drug combinations, stronger effect = higher value
# [9] = human astrocyte viability loss, single and combined drugs, cytotoxicity control for chromothriptic childhood tumor combination screen, cell-based, BGB or cisplatin IC20 combos (AID 1671460); details: Human astrocytes, drug combinations, stronger effect = higher value;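 also: cells exposed to compounds for 96 hours before viability readout; 0% = vehicle and 100% = killing control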
# [10] = growth inhibition of BT084 medulloblastoma cells, cell-based, ICGC_MB145, cisplatin and BGB IC40 combos (AID 1671461); details: drug combinations, stronger effect = higher value;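 also: cells exposed to drugs for 96 hours; 0% = vehicle DMSO and 100% = high DMSO full killing control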
# [11] = growth inhibition of RCMB18 medulloblastoma cells, cell-based, cisplatin and BGB IC40 combos (AID 1671462); details: stronger effect = higher value;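 also: cells exposed to compound for four days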
# [12] = growth inhibition of CRL1545 osteosarcoma cells, cell-based, cisplatin and BGB IC20 combos (AID 1671464); details: stronger effect = higher value;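 also: cells exposed to compound for 96 hours before readout; 0% = vehicle DMSO and 100% = high DMSO killing control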
# [13] = growth inhibition of DIPG glioma cells, dose response, cell-based, JHH-DIPG-1, MIPE4.0, CellTiter-Glo, qHTS (AID 1347062; cut-off not given, nearly all actives have AC50 up to about 27 µM;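 also: cells exposed to compound for two days before readout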); details: JHH-DIPG-1 viability, CellTiter-Glo ATP luminescence
# [14] = growth inhibition of DIPG glioma cells, dose response, cell-based, SU-DIPG-IV, MIPE4.0, CellTiter-Glo, qHTS (AID 1347063; cut-off not given, nearly all actives have AC50 up to about 30 µM;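 also: compound exposure lasted 48 hours before the viability readout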); details: SU-DIPG-IV viability, CellTiter-Glo ATP luminescence
# [15] = growth inhibition of DIPG glioma cells, dose response, cell-based, SU-DIPG-XIII, MIPE5.0, CellTiter-Glo, qHTS (AID 1347064; cut-off not given, nearly all actives have AC50 up to about 23 µM;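 also: cells exposed to compound for 48 hours before the viability read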); details: SU-DIPG-XIII viability, CellTiter-Glo ATP luminescence
# [16] = viability loss in pontine glioma line – cell-based, SU-DIPG-XXV, MIPE5.0, CellTiter-Glo, qHTS, dose response (AID 1347065; cut-off not given, nearly all actives have AC50 up to about 26 µM;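 also: cells exposed to compound for 48 hours before ATP readout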); details: CellTiter-Glo ATP luminescence
# [17] = SU-DIPG-VI glioma cell viability, MIPE4.0 library, CellTiter-Glo luminescence, qHTS (AID 1347066; cut-off not given, nearly all actives have AC50 up to about 30 µM;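 also: cells exposed to compound for 48 hours before readout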); details: CellTiter-Glo ATP luminescence
# [18] = JHH-DIPG-1 glioma cell viability, MIPE5.0 library, CellTiter-Glo luminescence, qHTS (AID 1347067; cut-off not given, nearly all actives have AC50 up to about 26 µM;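 also: cells exposed to compound for 48 hours before readout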); details: JHH-DIPG-1 glioma viability, CellTiter-Glo ATP luminescence
# [19] = SU-DIPG-XXV glioma cell viability, MIPE5.0 library, qHTS (AID 1347068; cut-off not given, nearly all actives have IC50 up to about 30 µM)
# [20] = modifiers of HSF1 nuclear foci, imaging, Selleck Cancer Library (AID 1347162; in the data active = plate-normalised HSF1 focus index below about 0.46); details: human cells, at 10 µM; SSMD: measured here: HSF1 foci SSMD mean; cell count: measured here: cell number; plate-normalised HSF1 focus index: stronger effect = lower value
# [21] = measured here: combination with BGB IC40, at 0.05 µM
# [22] = measured here: combination with cisplatin, at 0.5 µM
# [23] = measured here: combination with cisplatin, at 5 µM
# [24] = measured here: combination with BGB at IC20, at 0.5 µM
# [25] = measured here: combination with cisplatin at IC20, at 0.5 µM
# [26] = measured here: combo with BGB at IC20, at 0.5 µM
# [27] = measured here: combo with cisplatin at IC20, at 0.5 µM
# [28] = measured here: inhibition with BGB combination, at 0.05 µM
# [29] = measured here: inhibition with cisplatin combination, at 0.05 µM
# [30] = BGB combination, concentration series, at 5 µM
# [31] = cisplatin combination, concentration series, at 5 µM
# [32] = measured here: combo with BGB IC20, at 0.5 µM
# [33] = measured here: combo with cisplatin IC20, at 0.5 µM
# [34] = cisplatin combination, at 0.5 µM
# [35] = measured here: BGB IC40 combination 0.05 uM, at 0.05 µM
# [36] = measured here: BGB IC40 combination, at 0.05 µM
# [37] = measured here: with BGB IC20 combination, at 0.5 µM
# [38] = measured here: with cisplatin IC20 combination, at 0.5 µM
smiles,measurement,setting,value
CCOc1ccc2nc(S(N)(=O)=O)sc2c1,luciferase signal,[1],40 AU (inactive)
Oc1c(I)cc(Cl)c2cccnc12,luciferase signal,[1],52 AU (inactive)
CCCCOC(=O)c1ccc(O)cc1,luciferase signal,[1],88 AU (inactive)
CC(C)(C)C(=O)C(Oc1ccc(Cl)cc1)n1ccnc1 (stereo unspecified),z-score,[2],-0.18 (inactive)
O=C(Oc1ccccc1C(=O)O)c1ccccc1O,luciferase signal,[1],64 AU (inactive)
CNCCc1ccccn1,luciferase signal,[1],64 AU (inactive)
CC1CC(OC(=O)c2ccccc2O)CC(C)(C)C1 (stereo unspecified),luciferase signal,[1],140 AU (inactive)
CN(C(=O)CN(CCO)CC(=O)N(C)C(C)(C)Cc1ccccc1)C(C)(C)Cc1ccccc1,luciferase signal,[1],32 AU (inactive)
CC(C(=O)O)c1ccc2c(c1)Cc1cccnc1O2 (stereo unspecified),z-score,[2],0.415 (inactive)
CCOc1nc2cccc(C(=O)O)c2n1Cc1ccc(-c2ccccc2-c2nn[nH]n2)cc1,z-score,[2],0.64 (inactive)
C[C@@H](O)[C@H]1C(=O)N2C(C(=O)O)=C(SCCN=CN)C[C@H]12,z-score,[2],-0.195 (inactive) and 0.375 (inactive)
OC1(c2ccc(Cl)c(C(F)(F)F)c2)CCN(CCCC(c2ccc(F)cc2)c2ccc(F)cc2)CC1,luciferase signal,[1],60 AU (inactive)
COc1cc(C(=O)N2CCOCC2)cc(OC)c1OC,luciferase signal,[1],48 AU (inactive)
N=C(N)N1CCc2ccccc2C1,z-score,[2],0.125 (inactive)
O=c1cc[nH]c(=O)[nH]1,inhibition,[3]; at 0.5 µM,-40% (inactive)
same,inhibition,[3]; [21],-59%
same,inhibition,[3]; [22],-48%
same,inhibition,[3]; [23],-36.2%
same,inhibition,[4]; at 0.5 µM,-92.2% (inactive)
same,inhibition,[4]; [24],-94.9%
same,inhibition,[4]; [25],-107%
same,inhibition,[5]; at 0.5 µM,-17.8% (inactive)
same,inhibition,[5]; [26],-14.7%
same,inhibition,[5]; [27],-22.4%
same,inhibition,[6]; at 0.5 µM,-18% (inactive)
same,inhibition,[6]; [28],-36%
same,inhibition,[6]; [29],-27.8%
same,inhibition,[7]; at 0.5 µM,-17.4% (inactive)
same,inhibition,[7]; [22],-11.9%
same,inhibition,[7]; [23],-19.1%
same,inhibition,[8]; [30],-12.9%
same,inhibition,[8]; at 0.5 µM,-25% (inactive)
same,inhibition,[8]; [31],-6.49%
same,inhibition,[9]; at 0.5 µM,-8.86% (inactive)
same,inhibition,[9]; [32],4.39%
same,inhibition,[9]; [33],-31.7%
same,inhibition,[10]; at 0.5 µM,-12.8% (inactive)
same,inhibition,[10]; [34],-14.2%
same,inhibition,"[10]; cisplatin combination, at 5 µM",-53.2%
same,inhibition,[10]; [35],-11.4%
same,inhibition,"[10]; single agent, at 5 µM",-17.3%
same,inhibition,[11]; at 0.5 µM,-17.6% (inactive)
same,inhibition,"[11]; cisplatin combo, at 5 µM",-19.1%
same,inhibition,[11]; [36],-3.59%
same,inhibition,[11]; [22],-29.1%
same,inhibition,"[11]; single agent, at 5 µM",-18.8%
same,inhibition,[12]; at 0.5 µM,-72% (inactive)
same,inhibition,[12]; [37],-50.2%
same,inhibition,[12]; [38],-82.8%
same,inhibition,"[12]; single agent, at 0.05 µM",4.62%
same,inhibition,"[12]; single agent, at 5 µM",-35%
O=C(Oc1cccc2cccnc12)c1ccccc1,luciferase signal,[1],44 AU (inactive)
CC1CCc2c(N3CCC(O)CC3)c(F)cc3c(=O)c(C(=O)O)cn1c23 (stereo unspecified),z-score,[2],1.2 (inactive)
CN(C(=O)C(Cl)Cl)c1ccc(OC(=O)c2ccco2)cc1,luciferase signal,[1],44 AU (inactive)
CC[N+](CC)(CC(=O)Nc1c(C)cccc1C)Cc1ccccc1,luciferase signal,[1],36 AU (inactive)
O=C(CCCN1CCC(O)(c2ccc(Br)cc2)CC1)c1ccc(F)cc1,luciferase signal,[1],52 AU (inactive)
Nc1ccc2cc3ccc(N)cc3nc2c1,z-score,[2],-2.66 (inactive)
same,inhibition,[3]; at 0.5 µM,-22.9% (inactive)
same,inhibition,[3]; [21],-30.9%
same,inhibition,[3]; [22],-45.7%
same,inhibition,[3]; [23],99.1%
same,inhibition,[4]; at 0.5 µM,-33.9% (inactive)
same,inhibition,[4]; [24],-34.4%
same,inhibition,[4]; [25],-50.2%
same,inhibition,[5]; at 0.5 µM,-6.54% (inactive)
same,inhibition,[5]; [26],19.2%
same,inhibition,[5]; [27],-34.6%
same,inhibition,[6]; at 0.5 µM,-1.27% (inactive)
same,inhibition,[6]; [28],-20.6%
same,inhibition,[6]; [29],-13.2%
same,inhibition,[7]; at 0.5 µM,-9.07% (inactive)
same,inhibition,[7]; [22],-2.23%
same,inhibition,[7]; [23],84.3%
same,inhibition,[8]; [30],100%
same,inhibition,[8]; at 0.5 µM,-1.03% (inactive)
same,inhibition,[8]; [31],115%
same,inhibition,[9]; at 0.5 µM,-4.99% (inactive)
same,inhibition,[9]; [32],0.031%
same,inhibition,[9]; [33],-30.9%
same,inhibition,[10]; at 0.5 µM,-51.8% (inactive)
same,inhibition,[10]; [34],-55.3%
same,inhibition,"[10]; cisplatin combination, at 5 µM",80.4%
same,inhibition,[10]; [35],-6.84%
same,inhibition,"[10]; single agent, at 5 µM",89.8%
same,inhibition,[11]; at 0.5 µM,-8.62% (inactive)
same,inhibition,"[11]; cisplatin combo, at 5 µM",83.1%
same,inhibition,[11]; [36],9.55%
same,inhibition,[11]; [22],-20.8%
same,inhibition,"[11]; single agent, at 5 µM",73.5%
same,inhibition,[12]; at 0.5 µM,-34.4% (inactive)
same,inhibition,[12]; [37],-17.3%
same,inhibition,[12]; [38],-43%
same,inhibition,"[12]; single agent, at 0.05 µM",-52.5%
same,inhibition,"[12]; single agent, at 5 µM",100%
CCCCOc1cc(C(=O)OCCN(CC)CC)ccc1N,z-score,[2],0.26 (inactive)
CN1CCC(=C2c3ccccc3CCc3cccnc32)CC1,z-score,[2],0.04 (inactive)
C#CCN(C)CCCOc1ccc(Cl)cc1Cl,z-score,[2],-0.39 (inactive)
Cc1ncc(CO)c(CO)c1O,luciferase signal,[1],160 AU (inactive)
CC(=O)N[C@@H](CC(C)C)C(=O)O,luciferase signal,[1],56 AU (inactive)
OCCc1ccccc1,luciferase signal,[1],108 AU (inactive)
CC1=C(/C=C/C(C)=C/C=C/C(C)=C/C(=O)Nc2ccc(O)cc2)C(C)(C)CCC1,AC50,[13],2.7 µM (active)
same,AC50,[14],4.81 µM (active)
same,AC50,[15],16.6 µM (active)
same,AC50,[16],14.8 µM (active)
same,AC50,[17],9.59 µM (active)
same,AC50,[18],20.9 µM (active)
same,outcome,[19],inactive
same,SSMD,[20],-4.16
same,cell count,[20],7280
same,plate-normalised HSF1 focus index,[20],0.851 (inactive)
same,z-score,[2],-0.95 (inactive) and -0.72 (inactive) and -2.12 (inactive)
